The record followed here is PubChem BioAssay (NCI).

What all share (test): NCI-60 one-dose screen, 48 h (100 = growth as untreated, 0 = no growth, -100 = all killed)
Holding throughout (settings): 10 µM unless noted

Test [1] has as its system DU-145 prostate.
The subject of test [2] is K-562 leukemia.
The subject of test [3] is MALME-3M melanoma.
Test [4] relates to MDA-MB-231 breast.
Test [5] relates to RXF 393 renal.
Test [6] deals with SF-268 CNS.
Test [7] deals with SF-295 CNS.
The test system of test [8] is SF-539 CNS.
The test system of test [9] is UACC-257 melanoma.
Test [10] concerns M14 melanoma.
Test [11] deals with HCT-15 colon.
Test [12] has as its system HT29 colon.
For test [13], the system named is SNB-75 CNS.
Test [14] deals with SNB-19 CNS.
Test [15] concerns U251 CNS.
In test [16] the test system is PC-3 prostate.
Test [17] relates to SK-MEL-5 melanoma.
Test [18] has as its system UACC-62 melanoma.
The test system of test [19] is LOX IMVI melanoma.
In test [20] the test system is SK-MEL-28 melanoma.

SMILES strings stand for the structures. Compounds without any hit were thinned out: in the full panel of roughly 83,000, 20% have a hit.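 For each line, cells grew in 96-well plates with the test compound present at a single concentration for 48 hours.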 Values without a mark were called inactive. Active and inactive are the calls of the source. The calls were made as follows: active = growth percent below 10; inactive = the rest.

As to `COc1ccc(/C=C2\Cc3c(Br)cccc3C2=O)c(OC)c1`, the growth in test [1] was 87.4%; in test [2], 64%; in test [3], 60.2%; in [4] it was 58%; in [5] it was 80.9%; in test [6], 73.6%. For the same compound, the growth in test [7] is 67.5%; in [8] it was 73.4%; in test [9] it was 98.2%; in test [10], 47%; in test [11], 51.1%; in [12], 64.4%. The growth in test [13] is 70.7%; in test [14] it was 53.3%; in [15], 55.6%; in test [16] it was 81.1%; in test [17] it was 47.9%; in [18], 38.9%. For the same compound, the growth in test [19] was 59.9%; in test [20] it was 64.3%.

As to `COc1ccc(/C(=C\c2cc(OC)c(OC)c(OC)c2)C(=O)N2CCN(c3ccccc3)CC2)cc1O`, the growth in test [1] is 115%; in [2] it was 104%; in test [3], 104%; in test [4], 95.1%; in test [5] it was 98.2%; in test [6], 101%. In addition, the growth in [7] was 96.2%; in test [8] it was 92.1%; in [9] it was 93.1%; in test [10], 105%; in [11], 97.2%; in test [12], 101%. Further, the growth in test [13] was 77.4%; in [14] it was 97.6%; in [15], 96.3%; in [16] it was 84.4%; in test [17], 97.1%; in test [18], 88.4%. For the same compound, the growth in test [19] is 94%; in test [20], 105%.

On to `COC(=O)C(C)NC1=C(Cl)C(=O)C(NC(C)C(=O)OC)=C(Cl)C1=O` (stereo not given), for which the growth in test [1] was 101%; in [2] it was 109%; in test [3] it was 72.2%; in [4] it was 94.6%; in test [5] it was 101%; in test [6], 102%. Moreover, the growth in [7] was 99%; in [8] it was 107%; in test [9], 86.4%; in test [10], 103%; in test [11], 92.6%; in test [12], 98.2%. Moreover, the growth in [13] was 86%; in test [14], 94%; in test [15], 98%; in [16] it was 92%; in test [17], 79.2%; in [18] it was 99.8%. For the same compound, the figures for the growth in [19] and in test [20] were 91.1% and 111%, respectively.

`N#Cc1c(N)n(C2OC(CO)C(O)C2O)c2ncnc(N)c12` (stereo not given): the growth is -9.06% (active) in test [1]; -28.6% (active) in [2]; -25.7% (active) in test [3]; 14.3% in [4]; -77.1% (active) in test [5]; -18.8% (active) in [6]. For the same compound, the growth in test [7] is 4.21% (active); in test [8], -53.1% (active); in test [9], -37.8% (active); in test [10] it was -52% (active); in test [11] it was -4.45% (active); in test [12], 2.5% (active). For the same compound, the growth in test [13] is -37.5% (active); in test [14], 5.99% (active); in test [15], 15.2%; in test [16], -13.5% (active); in test [17], -33.4% (active); in test [18], -49.6% (active). The growth in test [19] is -52.4% (active); in [20] it was -60.9% (active).

In the case of `CN(C)CCOc1nc2c3ccncc3cc(-c3cccc(Cl)c3)c2c2cnccc12`, the growth in test [1] is 30.7%; in [2], -34.7% (active); in test [3], 40.1%; in test [4], 24%; in test [5] it was 1.01% (active); in test [6] it was 35.1%. Besides, the growth was 31.6% in test [7]; 32% in [8]; 47.3% in [9]; 26% in test [10]; 22.1% in test [11]; 17% in [12]. Besides, the growth in test [13] is 39.8%; in [14] it was 28.4%; in test [15], 28%; in test [16], 30.1%; in test [17], 10.8%; in test [18], 24.6%. In addition, the growth in [19] is 5.79% (active); in [20] it was 13.3%.

Turning to `O=C(N=Nc1c(Cl)c(O)c2ccccc2c1O)C(=O)Nc1cccc(C(F)(F)F)c1`, the growth in test [1] was -38.7% (active); in [2] it was 57.6%; in [3], 10.7%; in test [4], 56.6%; in test [5], 81.5%; in [6], 68.2%. The growth is 41.1% in test [7]; 102% in test [8]; 100% in test [9]; 32.8% in test [10]; 68.9% in test [11]; 73.6% in test [12]. The growth in test [13] is 31.3%; in [14], 92.6%; in test [15], 74.6%; in [16] it was 58.2%; in test [17] it was 72.4%; in test [18] it was 83.2%. Besides, the growth in [19] is 14.7%; in test [20], 101%.

Consider `Cc1cc(C)c2c(n1)sc1c(Nc3ccc(O)cc3)ncnc12`, for which the growth in test [1] was 21.3%; in test [2], 45.1%; in [3] it was 63.9%; in test [4], 59%; in test [5] it was 32%; in [6], 19.3%. Also, the growth is 18.3% in test [7]; 3.84% (active) in test [8]; 38.7% in test [9]; -21.5% (active) in [10]; 51.7% in test [11]; 40% in test [12]. The growth is 50.4% in test [13]; 31% in test [14]; 26.6% in test [15]; 47.2% in test [16]; 25.6% in test [17]; 16.1% in test [18]. Moreover, the growth in test [19] is 13.1%; in test [20], 77.7%.
